Compound activity as filed in PubChem.
Lassa entry: blocks Lassa virus binding or cell entry; Lassa virus pseudotyped entry inhibition, cell-based qHTS; Potency, µM (highest dose often 49.2 µM), for inactives: at the top dose activity change, negative = inhibition, most hits filed as inhibitors; 18,000 tested, 4.1% active
Marburg entry: inhibitors of Marburg virus binding or entry into cells | Marburg virus pseudotype entry/binding inhibition, cell-based | Potency, µM (top dose mostly 49.2 µM), inactives show at the highest dose activity change, negative = inhibition, usual class: inhibitors | 18,000 tested, 6.5% active | AID 720532
* = called active by the depositor; u = inconclusive; x = no result shown; ! = not active in a repeat; [ ] = remark or other dose. Rows were chosen to be rich in hits. Some 7.1% of all compounds tested hit in one or more screens of this group. Calls come from the whole dose curve; tested in HEK293 cells. % is set by controls: 0 for no effect and ±100 for the full control effect; potency is the fitted concentration of half-maximal effect.

SMILES	Lassa entry	Marburg entry
C#CCCCON=C1C[C@@H](O)[C@H](O)[C@H]2[C@@H]3C(=O)N(C[C@@H]4CCCO4)C(=O)[C@@H]3CC[C@@H]12	25.7%[8.59 µM]	3.5%[8.59 µM]
CC(C)C[C@H](NC(=O)[C@H](CCc1ccccc1)NC(=O)CN1CCOCC1)C(=O)N[C@@H](Cc1ccccc1)C(=O)N[C@@H](CC(C)C)C(=O)[C@@]1(C)CO1	11.2µM*	u
CCN1C(=NCCc2c[nH]c3ccccc23)NC(c2ccccc2)C(C(=O)OC)=C1C (stereo not given)	8.5%[8.59 µM]	u
Clc1cccc(Nc2nnc(-c3ccccc3)c3ccccc23)c1	3.55µM*	7.08µM*!
CC1=C2[C@H](O)[C@H]([C@@H](C)C(=O)NCCC(C)C)CC[C@@]2(C)C=CC1=O	6.0%[8.59 µM]	23.2%[8.59 µM]
CCC=C1C(=O)[C@]2(C(=O)c3ccccc3)C[C@H]3CCC(CCC)(C2=O)[C@@]13OC	-10.5%[8.59 µM]	u
CN1CCN(c2ccc(Nc3c4ccccc4nc4ccccc34)cc2)CC1	u	2µM*
CCN1C(=O)[C@@H]2[C@H]3[C@H](O)[C@H](O)CC(=NOC[C@H]4O[C@H](c5ccccc5)C=C[C@H]4Oc4ccc(OC)cc4)[C@@H]3CC[C@H]2C1=O	-11.5%[8.59 µM]	-28.3%[8.59 µM]
COc1cc(OC)c2c(-c3cccc(-c4ccc(N(C)C)cc4)c3)cc(=O)oc2c1	u	3.55µM*
Cc1cc(C(=O)NCc2nnc3n2CCN(Cc2ccc4c(c2)Cc2ccccc2-4)CC3)c(C)o1	-16.2%	7.6%
N#Cc1cccc(Nc2ncc(-c3ccccc3)o2)c1	2.4%	18.5%
C=CC[C@@H]1C=CC(ON=C(C)CCC(=O)OC[C@H]2O[C@H](C#Cc3ccccc3)C=C[C@H]2Oc2ccc(C)cc2)[C@H](CO)O1 (stereo not given in full)	-18.7%[8.59 µM]	29.4%[8.59 µM]
c1ccc(C(NCCNC(c2ccccc2)c2ccccc2)c2ccccc2)cc1	12.6µM*	7.08µM*
COc1cc(/C=C/C(=O)N2CCN(CC(=O)N3CCCC3)CC2)cc(OC)c1OC	-12.0%	12.1%
O=C(Nc1cccc(N2CCC(NCc3cnn(-c4cccc(F)c4)c3)CC2)c1)c1ccncc1	6.9%	2.51µM*
COc1ccccc1Nc1ncc(-c2ccccc2)o1	2.0%	10.0%
COCC1=C(C(=O)OC)C(c2ccccc2)N(C(C)=O)C(=O)N1 (stereo not given)	29.7%[8.59 µM]	0.8%[8.59 µM]
COC(=O)Nc1nc2ccc(S(=O)(=O)c3ccc(NC(=O)Nc4cc(C(F)(F)F)ccc4F)cc3)cc2[nH]1	-20.2%	-29.5%
COc1ccc(CN2CCCC(c3nc(-c4ccncc4)ncc3-c3ccccc3)C2)c(OC)c1OC (stereo not given)	-15.1%	u
COC(=O)N[C@@H](c1cccc(C)c1)[C@]1(C(=O)OC)CCCC1=O	11.2%[8.59 µM]	u
O=C(CCCN1CCC(O)(c2ccc(Br)cc2)CC1)c1ccc(F)cc1	-15.9%[17.8 µM]	u
C=COCCN1C=C(C(=O)OCC)C(c2ccccc2)NC1=O (stereo not given)	18.0%[8.59 µM]	10.0%[8.59 µM]
C[C@@]1(C(=O)O)NCCc2cc(O)c(O)cc21	-16.9%	8.91µM*
O=C(CCCN1CCC(O)(c2ccc(Cl)cc2)CC1)c1ccc(F)cc1	u	12.6µM*
C[C@H]1N[S+](=O)([O-])c2cccc(Cl)c2O[C@H]1c1ccccc1	-10.7%	-20.5%
SMILES	Lassa entry	Marburg entry
O=c1c(-c2ccccc2)c1-c1ccccc1	7.08µM*	14.1µM*
CC(=O)Oc1c2c(c(CC=C(C)C)c3c1C(=O)C1=CC4CC5C(C)(C)OC(C/C=C(\C)C(=O)O)(C4=O)[C@]15O3)OC(C)(CCC=C(C)C)C=C2 (stereo not given in full)	u	2.82µM*
CC(C)C(=O)N[C@@H]1CCCN1C(=O)C=Cc1ccccc1	x	-46.9%[8.59 µM]
O=C1Nc2cccc(Br)c2[C@@]12O[C@H](COc1ccccc1)CC1=CCCC12 (stereo not given in full)	-27.6%[8.59 µM]	u
COc1ccc(C(=O)OC2C[C@H]3CC[C@@H](C2)N3C)cc1OC (stereo not given in full)	8.5%[17.8 µM]	-20.3%[17.8 µM]
CCC(=O)O[C@H]1[C@@H](N2CCCCC2)C[C@H]2[C@@H]3CC[C@H]4C[C@H](OC(C)=O)[C@@H](N5CCCCC5)C[C@]4(C)[C@H]3CC[C@@]21C	u	3.55µM*
C[C@@]12C(=O)OC(=O)[C@]1(C)C1CCC2O1	2.24µM*	4.47µM*
CCCCCCCCCCCCC[N+](C)(C)Cc1ccccc1	17.8µM*	8.91µM*
CN(Cc1cnc2ccccn12)C1CCN(c2cccc(NC(=O)c3cccnc3)c2)CC1	-7.1%	-14.4%
COc1ccccc1C1CN(Cc2c(O)cccc2OC)Cc2ccccc2O1 (stereo not given)	-14.9%	2.1%
COc1cc(NCc2ccc3nc(N)nc(N)c3c2C)cc(OC)c1OC	u	4.47µM*
CCCOc1ccc2nc(NC(=O)OC)sc2c1	3.16µM*	17.1%
COC(=O)c1c(C(=O)OC)c2c3cc(OC)c(OC)cc3ccn2c1C(=O)OC	x	23.4%[8.59 µM]
C=C(C(C)=O)C(O)C=Cc1ccco1 (stereo not given)	0.2%[8.59 µM]	3.0%[8.59 µM]
COc1cccc([C@@H]2Oc3ccc(OC)cc3C(=O)[C@H]2OC(=O)NCCOc2ccccc2)c1	-3.6%	-10.0%
O=C(O)C1=CCCN(CCOC(c2ccc(C(F)(F)F)cc2)c2ccc(C(F)(F)F)cc2)C1	-4.6%	4.3%
COc1ccc(O[C@H]2C=C[C@@H](c3ccccc3)O[C@H]2CON=C2[C@H]3CCn4c(=O)n(-c5ccccc5)c(=O)n4[C@@H]3[C@H](O)[C@@H]3O[C@H]23)cc1	6.2%[8.59 µM]	4.6%[8.59 µM]
COC(=O)[C@@]12Cc3ccccc3[C@H]1C[C@H](C)[C@@H](C)N2C(=O)C(F)(F)F	-3.0%[8.59 µM]	3.2%[8.59 µM]
CC(C)CON=C1C[C@@H](O)[C@@H](O)[C@@H]2[C@H]3C(=O)N(C4CCCCC4)C(=O)[C@@H]3CC[C@@H]12	x	-20.1%[8.59 µM]
CC1(C)C(O)CC(O)[C@]2(C)C1CC(O)[C@]1(C)C2CC[C@@]2(C)C(c3ccoc3)OC(=O)C3O[C@]312 (stereo not given in full)	2.1%	u
C=C1CC/C=C(\C)CC[C@@H]2[C@@H]1CC2(C)C	-2.0%	7.2%
COC(=O)[C@]1(CC=Cc2ccccc2)C=C[C@@H](C)[C@H](c2ccccc2Br)N1C(=O)C(F)(F)F	14.5%[8.59 µM]	12.9%[8.59 µM]
COc1ccc2c(c1)[C@H](C=Cc1ccccc1)[C@@H]([C@H](O)CO)O2	-6.3%[8.59 µM]	17.3%[8.59 µM]
O=C(OCc1cn([C@@H]2CN(C(=O)C3CCCCC3)[C@@H](c3ccc(Cl)cc3)C[C@@H]2O)nn1)c1ccccc1	14.2%	u
CO[C@@H]1CC[C@@]2(C)[C@@H](CC[C@@]3(C)[C@H]2CC=C2[C@H]4CC(C)(C)[C@H](O)[C@@H](OC(C)=O)[C@]4(CO)[C@H](O)C[C@]23C)[C@@]1(C)CO (tested in a mixture with another compound)	8.8%[17.8 µM]	-24.4%[17.8 µM]
SMILES	Lassa entry	Marburg entry
CCC(=O)O[C@]1(c2ccccc2)CCN(C)C[C@H]1C	-4.4%	6.8%
CC1=CC(=C(c2ccc(N)cc2)c2ccc(N)cc2)C=CC1=N	7.94µM*	u
C[C@@H](c1ccccc1)N1C(=O)[C@@H]2[C@H]3[C@H](O)[C@H](O)CC(=NNC(=O)OCc4ccccc4)[C@@H]3CC[C@H]2C1=O	-28.1%[8.59 µM]	-18.4%[8.59 µM]
COc1cc(C/C=C/c2ccccc2)c(OC)cc1O	-8.6%	4.1%
O=C(OCc1cn([C@H]2CN(CC3CCCCC3)[C@@H](c3ccc(Cl)cc3)C[C@H]2O)nn1)c1ccccc1	-35.0%	u
O=c1cc(-c2cccc(O)c2)oc2ccc(O)cc12	u	77.1%
COC(=O)[C@H]1C[C@@]2(CC=C(C)C)C(=O)[C@@](CC=C(C)C)(C(=O)C(C(=O)c3ccccc3)=C2OC)C1(C)C	-3.2%[8.59 µM]	-31.4%[8.59 µM]
O=c1cc(-c2ccc(O)cc2)oc2ccc(O)cc12	11.2µM*	55.7%
CCCCC/C=C\C/C=C\C/C=C\C/C=C\CCCC(=O)NCC(=O)O	u	-56.2%
C=CCN1C(=O)[C@@]2(CC(C)=C[C@@H](COc3ccccc3)O2)c2ccccc21	6.8%[8.59 µM]	2.0%[8.59 µM]
OC[C@H]1O[C@H](c2ccccc2)C=C[C@H]1O	-16.1%[8.59 µM]	-7.8%[8.59 µM]
CC(=O)OC[C@H]1O[C@H](CC=NOC[C@@H](O)[C@H]2O[C@@H]3OC(C)(C)O[C@H]3[C@@H]2O)C=C[C@H]1OC(C)=O	-4.6%[8.59 µM]	u
